From PubChem BioAssay AID2716 (Broad Institute, 2010)
Hit rate of the full screen: of about 320,000 compounds, about 3,300 (1%) were called active. The entries come from a sample that favours actives as a whole. A number with no mark means an inactive call.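 How the source made its calls: active means every valid replicate shows activation above 250% relative to neutral control wells; inactive means the rest, any valid replicate at or below 250%.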

Assay: restored growth of temperature-sensitive Mot1-301 yeast – S. cerevisiae, ATP luminescence, 38.5C, SUMOylation pathway inhibitor project, primary screen (AID 2716);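 further: OY570 slx delta 5 strain wells were the positive control but not used for scaling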
Conditions: S. cerevisiae Mot1-301 growth rescue, at 18.8 µM, stronger effect = higher value, percent above DMSO median, 100 means doubled

Row | Compound | growth rescue
1 | COC(=O)c1cc2nc(-c3ccccc3)cc(C(F)(F)F)n2n1 | 295% (active)
2 | CCc1noc(C)c1C(=O)Oc1ccc(N(C)S(=O)(=O)c2ccc(C)c(C)c2)cc1 | -5.53%
3 | Cc1cc(=O)oc2c1c(C)nn2-c1ccc(Cl)cc1 | -9.75%
4 | O=C(O)c1cnn2c(C(F)(F)F)cc(-c3ccccc3)nc12 | 310% (active)
5 | Cn1c(C(=O)NCCCN2CCN(c3cccc(Cl)c3)CC2)cc2c(=O)n(C)c3ccccc3c21 | -12.4%
6 | CCOc1ccc(OCC(=O)OC(C)C(=O)NC2CCCCC2C)cc1 (configuration not stated) | 4.11%
7 | Cc1ccc(S(=O)(=O)N2CCOCC2)cc1C(=O)NCc1ccc(F)cc1 | 2.54%
8 | CCOc1ccc(C(C(=O)NCCOC)N(CCOC)C(=O)CCC(=O)Nc2ccccn2)cc1 (configuration not stated) | 0.544%
9 | O=C(NCC(=O)N(c1ccccc1)C(C(=O)NCC1CCCO1)c1ccccc1)c1cccs1 (configuration not stated) | 679% (active)
10 | CCOC(=O)c1cc(-c2ccccc2C)n(Cc2cc(C)no2)n1 | -17.1%
11 | Cc1ccc(-c2cn3cc([N+](=O)[O-])ccc3n2)cc1 | 25%
12 | NC(=O)C1CCN(C(=O)COc2ccc3c4c(c(=O)oc3c2)CCC4)CC1 | 296% (active)
13 | CC(C)CCNc1nc(N2CCCC2)c2c(c1C#N)CCN(C)C2 | -30.6%
14 | CCOc1ccc(CN2CCNC(=O)C2CC(=O)NCCCC2CCCC2)cc1 (configuration not stated) | 3.84%
15 | O=C(O)CCCC(=O)Nc1ccc(Oc2cccc(C(F)(F)F)c2)nc1 | -3.63%
16 | COc1cccc(/C=C(/CC(=O)Nc2ccc(N3CCOCC3)cc2)c2nc3ccccc3s2)c1 | 766% (active)
17 | Cc1c(NC(=O)c2c([N+](=O)[O-])cnn2C)c(=O)n(-c2ccccc2)n1C | 0.562%
18 | Cc1cc(Br)ccc1NC(=O)c1cnc(N2CCN(c3ccccn3)CC2)c2ccccc12 | 1030% (active)
19 | O=C(CNS(=O)(=O)c1ccc2c(c1)OCCCO2)N1CCN(c2ccc(F)cc2)CC1 | 10.2%

Row | Compound | growth rescue
20 | CCc1nc2ccccc2c(C(=O)NCc2ccc(OC)cc2)c1C | -10.8%
21 | CC(=O)Oc1ccccc1C1=NN(C(C)=O)C(c2ccccc2)C1 (configuration not stated) | -0.218%
22 | CCC(CO)Oc1cc(NCc2ccccc2)c2ncn(C3CCCC3)c2c1 (configuration not stated) | 9.9%
23 | Cc1cc(C)n2nc(SCC(=O)NC(=O)NCc3ccco3)nc2n1 | 6.86%
24 | COc1cccc(-c2nn(-c3ccccc3)cc2/C=C(\C#N)C(=O)NCCCn2ccnc2)c1 | -1.32%
25 | Oc1oc(-c2ccccc2Br)nc1/C=N/c1ccccn1 | 15.4%
26 | COc1ccc(C(=O)N/N=C2\CCS(=O)(=O)c3ccc(F)cc32)cc1OC | -16.6%
27 | NS(=O)(=O)c1cc2c(cc1Cl)NC(C(Cl)Cl)NS2(=O)=O (configuration not stated) | -7.27%
28 | COc1cccc(CC(=O)N2CCCC(CCC(=O)N3CCN(c4ccccn4)CC3)C2)c1 (configuration not stated) | 15%
29 | CN(C)Cc1c(C#N)c2ccccc2n1C | 63.2%
30 | Cc1cc(C)n(C(=O)c2ccc(S(=O)(=O)N3CCCC3)cc2)n1 | 1400%
31 | CCOC(=O)C1CCc2nc3ccccc3c(=O)n21 (configuration not stated) | 141%
32 | Cc1ccc2c(c1)C(O)(CC(=O)c1cccc(-n3cccc3)c1)C(=O)N2 (configuration not stated) | -2.84%
33 | COC(=O)c1ccc(COc2cc([N+](=O)[O-])cc3cccnc23)cc1 | -14.7%
34 | COc1ccc(N2C(=O)CC(Sc3n[nH]c(-c4ccc(C)cc4)n3)C2=O)cc1 (configuration not stated) | 257%
35 | CCN(C(=O)CSc1nc(N)cc(=O)[nH]1)C1CCS(=O)(=O)C1 (configuration not stated) | 5.44%
36 | Cc1sc2nc(CSCC(=O)Nc3c(Cl)cccc3Cl)[nH]c(=O)c2c1C | 2.95%
37 | CCn1c(SCC(=O)N/N=C/C=C/c2ccccc2[N+](=O)[O-])nnc1-c1ccccc1 | -1.22%
38 | COc1cccc(/C=N/NC(=O)C(=O)N2CCCC2)c1 | 11%

Row | Compound | growth rescue
39 | COc1cc(OC)cc(C(=O)NCCCn2ccnc2)c1 | 0.871%
40 | C/C(CC(O)(/C=N/O)c1ccccc1)=N\O (configuration not stated) | 0.714%
41 | O=C(CSCc1ccc(Cl)cc1)N1CCCCC1 | 1570% (active)
42 | CCn1cc(CN2CCN(CC(C)(C)C)C(CCO)C2)c2ccccc21 (configuration not stated) | 2.63%
43 | COc1ccc(NC(=O)Cn2c(-c3ccc(OC)cc3)cn(-c3ccc(C)cc3)c2=O)cc1 | 259%
44 | CC(=O)c1ccc(NC(=O)CSc2nc3ccccc3c(=O)n2CCCN2CCOCC2)cc1 | -18.7%
45 | Cc1ccc(OCCC(=O)Nc2ccc(S(=O)(=O)Nc3nccs3)cc2)cc1 | -18.7%
46 | COc1ccc(NC(=O)C2=CC(c3ccc(OC)c(OC)c3)=NS(=O)(=O)N2C)cc1 | 12.2%
47 | O=C(COc1ccccc1[N+](=O)[O-])NC1CC1 | 1.86%
48 | COc1ccc(NC(=O)CSc2nnc(-c3cccs3)n2Cc2ccco2)cc1OC | 22.9%
49 | COc1ccc(N(CC(=O)Nc2cccc3ccccc23)S(C)(=O)=O)c(OC)c1 | 9.81%
50 | O=C1CC2(CCCCC2)Oc2ccc(OCC(=O)N3CCOCC3)cc21 | -29.5%
51 | Cc1ccc(NC(=O)N2CCC(O)(c3cccnc3)CC2)cc1 | 356% (active)
52 | O=C(CNS(=O)(=O)c1ccc(Br)s1)NCc1ccc2c(c1)OCO2 | 17.3%
53 | COc1ccc(F)cc1S(=O)(=O)NCC(c1ccc2c(c1)OCO2)N1CCN(C)CC1 (configuration not stated) | 72.2%
54 | CC(Oc1ccccc1[N+](=O)[O-])C(=O)N/N=C/c1ccoc1 (configuration not stated) | 547% (active)
55 | O=c1c2ccccc2nc(CSc2nnnn2-c2ccccc2)n1-c1ccccc1 | 1010% (active)
56 | C=C(Cl)COC(=O)C1C2C=CC(C2)C1C(=O)O (configuration not stated) | 885% (active)
57 | O=C(CSc1nnc(-c2ccccn2)n1-c1ccccc1)Nc1ccc2c(c1)OCO2 | 354% (active)
